Screening data: PubChem, National Center for Advancing Translational Sciences (NCATS)
This is a sample that favours compounds with a hit; in the whole collection about 0.92% have one here.
PKM2 act: qHTS Assay for Activators of Human Muscle isoform 2 Pyruvate Kinase; purified PKM2, Kinase-Glo ATP luminescence, activation; response scale: 0% is enzyme alone, no compound; AID 1631, 2009; Pyruvate kinase PKM (Homo sapiens), P14618; hit rate 0.34% among 260,000; Potency, µM (titrated, usually from 57.5 µM), for the others: at the top dose activation, actives largely listed as activators; further: potency means the concentration at half of the fitted maximal effect; on the % scale 0 is the no-effect control and ±100 the full control effect; nearly all actives have a fitted effect of over 55% in size
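Purified hPK-M2 (>95%) run at intermediate activity with 0.1 mM ADP and 0.5 mM PEP in 50 mM imidazole pH 7.2, KCl, MgCl2; 1 h room temperature. ATP formed read by Kinase-Glo luminescence; normalized to uninhibited and no-enzyme controls.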
RXFP1 agonist: qHTS Assay for Agonists of the Relaxin Receptor RXFP1; Relaxin receptor 1 (Homo sapiens), Q9HBX9; HEK293T-RXFP1 cAMP TR-FRET, 30 min; response scale: percent of porcine relaxin response, buffer zero; Potency, µM (doses to about 57.5 µM), for inactives: at the highest dose activation, hits mostly activators; hit rate 0.3% among 370,000; AID 2676, 2010; further: potency means the concentration at half of the fitted maximal effect; on the % scale 0 is the no-effect control and ±100 the full control effect; nearly all actives have a fitted effect of over 60% in size
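HEK293 cells stably expressing RXFP1, treated 30 min at 37C with compounds plus PDE4 inhibitor Ro 20174; cAMP measured by HTRF TR-FRET. Normalized to buffer and 29 nM porcine relaxin; EC50 by Hill fit.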
RXFP1 antagonist: qHTS Assay for Antagonists of the Relaxin Receptor RXFP1; Relaxin receptor 1 (Homo sapiens), Q9HBX9; HEK293-RXFP1, relaxin-stimulated cAMP HTRF, 30 min; stronger effect = lower value; activity change, negative = inhibition, % at 57.5 µM; hit rate 0.59% among 350,000; AID 1259400, 2018;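 active means activity change of -60% or lower, but not beyond a set lower limit; inconclusive means change between -60% and -40%, or beyond the set limit; inactive means change above -40%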; further: on the % scale 0 is the no-effect control and ±100 the full control effect
GALK inh: qHTS Assay for Inhibitors of Human Galactokinase (GALK); P51570; Purified GALK, Kinase-Glo residual ATP luminescence; Potency, µM (series often up to 57.5 µM), without a hit: at the top dose activity change, negative = inhibition, hits mostly inhibitors; hit rate 0.007% among 270,000; further: potency means the concentration at half of the fitted maximal effect; on the % scale 0 is the no-effect control and ±100 the full control effect
Target sequence (P51570 whole entry, looked up): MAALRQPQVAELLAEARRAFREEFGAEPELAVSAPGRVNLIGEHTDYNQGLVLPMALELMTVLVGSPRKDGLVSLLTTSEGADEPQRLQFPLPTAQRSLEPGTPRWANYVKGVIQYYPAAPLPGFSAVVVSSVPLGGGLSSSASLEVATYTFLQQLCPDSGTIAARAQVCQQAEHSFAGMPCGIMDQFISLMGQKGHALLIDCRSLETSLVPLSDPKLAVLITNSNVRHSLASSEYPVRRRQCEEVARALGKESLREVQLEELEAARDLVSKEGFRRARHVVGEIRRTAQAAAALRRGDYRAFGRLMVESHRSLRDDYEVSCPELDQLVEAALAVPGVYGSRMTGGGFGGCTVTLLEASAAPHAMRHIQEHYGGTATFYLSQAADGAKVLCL
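ATP-depletion format; final 35 uM ATP, 100 uM D-galactose, 5 nM enzyme; pH 8.0 HEPES/Mg2+ buffer; 60 min RT; luminescence read 10 min after detection reagent.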
KinaseGlo FLuc: Counterscreen for Luciferase (Kinase-Glo TM) Inhibition | Luciferin 4-monooxygenase (Photuris pensylvanica), Q27757 | hit rate 0.28% among 200,000 | Potency, µM (doses to about 38.3 µM), inactives show at the top dose activity change, negative = inhibition, most hits filed as inhibitors | Kinase-Glo luciferase, ATP luminescence, 8 min; further: potency means the concentration at half of the fitted maximal effect; on the % scale 0 is the no-effect control and ±100 the full control effect; nearly all actives have a fitted effect of over 60% in size
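Kinase-Glo luciferase light output from ATP and luciferin was measured with 10 uM ATP, within the enzyme's linear range. Buffer: 50 mM imidazole pH 7.2, 50 mM KCl, 7 mM MgCl2, 0.01% Tween 20, 0.05% BSA; luminescence read after 8 min at ambient temperature.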
miR-21 reporter: qHTS Assay for Modulators of miRNAs and/orActivators of miR-21. 340,000 tested, under 10 active. Potency, µM (highest dose often 38.3 µM), for the others: at the top dose activity change, positive = activation, actives largely listed as activators. HeLa miR-21 FLuc reporter, luciferase, 48 h;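 further: % of control where 0% means no effect; miR-21 action dims this reporter so a rising signal means less miR-21 action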
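HeLa miR-21-FLuc reporter line, endogenous miR-21; 2000 cells/well in DMEM/10% FBS; compound titration up to ~40uM final, 48 h, 37 degree Celsius; luciferase detection reagent, 15 min lysis, CCD luminescence.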
The depositor's hits bear a star; ? = inconclusive; · = no result shown; [ ] = remark or other dose. Unless noted, the call rests on the fitted dose curve; in most records, active means well fitted curve in the direction sought with a large enough effect; inconclusive means small, poorly fitted or top-dose-only effect, or another doubt; inactive means no such curve, though single readings can be large; an effect the other way counts as inactive or inconclusive.

SMILES | PKM2 act | RXFP1 agonist | RXFP1 antagonist | GALK inh | KinaseGlo FLuc | miR-21 reporter
COc1ccc(-c2nc3ccccc3[nH]2)cc1 | -75% | 2% | -11 | 7% | 8.9µM* | 11%
CC(=O)C1=C(c2ccc(Cl)c(Cl)c2)N(C(C)=O)n2c(C)nnc2S1 | · | 5% | -84* | · | · | ?
O=[N+]([O-])c1cnc2nc(-c3ccncc3)nn2c1O | -42% | 3% | -2 | 5% | 11µM* | 6%
CCc1ccc(-c2cc(C(=O)Nn3cnnc3)c3ccccc3n2)cc1 | -50% | 2% | -8 | 4% | 8.9µM* | ?
CCc1ccc(S(=O)(=O)c2nnn3c2nc(NCCNC(C)=O)c2ccccc23)cc1 | 11µM* | 20% | 12 | 5% | 1% | -2%
COc1ccccc1NS(=O)(=O)c1cc(NC(=O)c2[nH]c(C)c(C(C)=O)c2C)ccc1N1CCOCC1 | 16µM* | 0% | -3 | 0% | · | 9%
CCC(O)CNc1nc(-n2nc(C)cc2C)nc2sc3c(c12)CCCC3 (stereo not drawn) | -5% | 5% | · | 1% | 1% | -12%
COc1ccc(C(=O)O/N=C(\C)c2ccccc2)cc1 | -55% | 0% | -13 | 24% | 13µM* | -24%
COC(=O)C(C)(C)ONC(=O)Nc1ccccc1Cl | 8% | 0% | -65* | 14% | 4% | -3%
CC1(C)CC(NC(=O)c2sc3cc(Cl)ccc3c2Cl)CC(C)(C)N1 | 3% | 0% | -60* | -1% | -1% | -4%
Nc1nnc(SCc2nc3scc(-c4ccccc4)c3c(=O)[nH]2)s1 | 4% | -3% | -1 | -1% | · | 2%
CCOc1ccc(-c2cn3ccccc3n2)cc1 | -59% | 3% | -21 | 14% | 8.9µM* | 13%
CC(C)(C)OC(=O)[C@H](C1N[C@@H](C(=O)O)C(C)(C)S1)N1C(=O)c2ccccc2C1=O (stereo partly drawn) | · | · | · | · | -4%[7.66 µM] | ·
COc1ccccc1Nc1c2c(nc3ccc(NC(=O)c4cccc(F)c4)cc13)CCCC2 | · | -1% | -75* | · | · | -1%
Cc1nnc(NC(=O)CSc2ccc(-c3cccnc3)nn2)s1 | 2.8µM* | 23% | 18 | 0% | 2% | -3%
Cc1ccccc1OCc1nc2c3cnn(-c4ccccc4Br)c3ncn2n1 | · | -1% | 2 | · | · | -2%
Cc1ccc(/C(N)=N/OC(=O)c2cccc(F)c2)cc1 | -1% | 0% | 0 | 0% | · | -46%
COc1cccc(CNC(=O)c2oc3c(c2C)-c2nn(Cc4cccc(Cl)c4)cc2CC3)c1OC | · | 14% | ? | · | · | -2%
CCOc1ccc(NS(=O)(=O)c2ccc3c(c2)CCN3C(=O)C2CCC2)cc1 | 9% | 1% | 18 | 0% | 19% | -1%
CN(C)S(=O)(=O)c1cccc(COc2ncnc3c(Cl)cc(Cl)cc23)c1 | 7% | 16µM* | 12 | 14% | · | 1%
Cc1cc(NC(=O)CSc2ccc(-c3ccccc3)nn2)no1 | 16µM* | -1% | -16 | 1% | -2% | -6%
C/C(=N/OC(=O)c1ccc(C)cc1)c1cccs1 | -52% | 3% | 6 | 13% | 13µM* | -7%
COC(=O)C1(C(=O)OC)C/C=C\Cc2ccccc2[C@@H]1C[N+](=O)[O-] | · | · | · | · | 0% | ·
CC1(c2ccccc2)NC(=O)N(CC(=O)Nc2ccc(S(=O)(=O)NC3=NCCCCC3)cc2)C1=O (stereo not drawn) | · | · | 1 | · | · | ·
Cc1cccc(N=C2NC(=O)/C(=C/C=C/c3ccco3)S2)c1C | ? | 1% | -77* | 0% | -10% | -12%
SMILES | PKM2 act | RXFP1 agonist | RXFP1 antagonist | GALK inh | KinaseGlo FLuc | miR-21 reporter
Cc1ccc(-n2c(O)c(/C=N/Nc3ccc(S(=O)(=O)N4CCOCC4)cc3[N+](=O)[O-])c3ccccc3c2=O)c(C)c1 | -23% | 0% | -94* | 6% | ? | ?
C[C@@H](CN1CC(=O)NC(=O)C1)N1CC(=O)NC(=O)C1 | · | · | -15 | · | · | ·
O=S(=O)(NC1CCC(CNS(=O)(=O)c2c(F)cccc2F)CC1)c1ccc2c(c1)OCCO2 (stereo not drawn) | · | 1% | · | · | · | ·
COc1cccc(/C=N/Nc2nc3ccccc3n3cnnc23)c1 | 9% | 1% | 2 | -1% | -2% | -1%
COc1ccccc1NS(=O)(=O)c1cc(NC(=O)c2ccccc2C)ccc1N1CCOCC1 | · | · | -2 | · | · | ·
CN(C)CCC(=O)N1C/C(=C/c2ccccc2)C(=O)/C(=C\c2ccccc2)C1 | · | · | -114* | · | · | ·
CCC(C)n1nnc2c(=O)oc3ccccc3c21 (stereo not drawn) | 1% | 0% | -7 | 3% | 3% | 0%
CCCCc1ccc(NC(=O)CSc2nc(=O)n(CCN(CC)CC)c3c2CCCC3)cc1 | · | 2% | -16 | · | · | ·
CCN1CCN(Cc2c3ccccc3cc3ccccc23)CC1 | 7% | -1% | -60* | 6% | · | -14%
Cc1ccc(NC(=O)CSCC(=O)NCCc2ccccc2)c(C)c1 | · | -1% | -4 | · | · | ·
COc1cccc(N2CCN(C(=O)CCCCCn3c(=S)[nH]c4cc5c(cc4c3=O)OCO5)CC2)c1 | · | ? | ? | -2% | · | -1%
CC(C)(C)C(=O)N1CCN(c2ccc(NC(=O)c3ccco3)cc2)CC1 | · | 1% | -83* | 4% | · | -3%
CCC(C=C[C@@H]1OC(=O)C=C[C@H]1C)=C[C@H](C)CC=CC(C)=C[C@@H](C)C(=O)[C@@H](C)[C@H](O)[C@@H](C)CC(C)=CC(=O)O | · | · | · | · | -1%[39.9 µM] | ·
CCOC(=O)N1CCN(S(=O)(=O)c2c(C)nc3scc(C)n3c2=O)CC1 | · | 14µM* | 18 | 5% | · | 2%
C=CCc1ccc(OCC(O)CN2CCCCC2)c(OC)c1 (stereo not drawn) | -5% | 0% | -2 | 8% | -5% | -12%
CC(C)(CO)NS(=O)(=O)c1ccc2c(c1)oc(=O)c1cc(S(=O)(=O)NC(C)(C)CO)ccc12 | 2% | 1% | -10 | 0% | 1% | -2%
Cc1ccc(S(=O)(=O)N(C)C)cc1NC(=O)COC(=O)c1sc2cc(Cl)ccc2c1Cl | 0% | 6% | -9 | -2% | · | -1%
Cn1c2ccccc2c2cnn(CC(=O)Nc3ccccc3F)c(=O)c21 | · | ? | · | · | · | -5%
CC1CCN(C(=O)c2[nH]cnc2C(=O)Nc2ccon2)CC1 | · | 0% | · | · | · | ·
COc1cc(C2C(C(=O)c3cc4ccccc4o3)=C(O)C(=O)N2CCN2CCOCC2)ccc1OCCC(C)C (stereo not drawn) | 0% | 28µM* | -5 | 0% | · | -9%
CCN(CC)CCCC(C)NC(=O)c1ccc(Cc2nc3ccccc3[nH]2)cc1 (stereo not drawn) | · | · | · | · | -1% | ·
CCn1nnnc1-c1ccc(OC)c(S(=O)(=O)NCc2ccccc2)c1 | 7% | 0% | 0 | 0% | 0% | -3%
